In the library only some 1.9% were active in any assay of this set; here they are far more common.
BaF3 tox = counter-screen for JAK2V617F inhibitors: parental Ba/F3 viability inhibitors | CellTiter-Glo ATP luminescence | inhibition, % at 5.6 µM | actives 1.1% (n = 220,000) | AID 1486;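 active = inhibition above a per-campaign cutoff, the mean inhibition of all tested compounds plus 3 SD, cut at about 27% in these data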;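 note: 0% = DMSO wells and 100% = JAK Inhibitor I control wells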
KLF5 inh = suppresses KLF5 promoter-driven expression | DLD-1 KLF5 promoter-luciferase reporter, luminescence | inhibition, % at 5 µM | actives 0.23% (n = 290,000);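 active = inhibition above a per-plate limit of that plate's mean compound inhibition plus 3 SD, cut at about 60% in these data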;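 note: 0% = DMSO wells and 100% = LY294002 at 200 µM; higher means less KLF5 promoter-driven luciferase light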
Ba/F3 V617F tox = reduce viability of Ba/F3 cells dependent on JAK2V617F. Ba/F3 EpoR-JAK2V617F viability, ATP luminescence. inhibition, % at 5.6 µM. actives 1.1% (n = 220,000). AID 1446;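 active = inhibition above the campaign mean plus 3 SD over all tested compounds, cut at about 24% in these data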;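 note: cytokine-independent growth of Ba/F3 cells driven by EpoR plus mutant JAK2; 0% = DMSO-treated cells and 100% = JAK inhibitor I control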
APP transl inh = APP translation inhibition; SH-SY5Y APP 5'UTR-luciferase reporter, luminescence; inhibition, % at 2 µM; actives 0.82% (n = 190,000);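 active = inhibition above a set limit, derived from the sample mean plus 3 SD, cut at about 45% in these data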
IEC-6 cytotox = IEC-6 cytotoxicity, counter-screen for KLF5 inhibitors | AID 1825 | luminescence viability | actives 0.78% (n = 290,000) | inhibition, % at 5 µM; in the data active = inhibition above about 22%;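 note: 0% = plate median of test compound wells and 100% = cytotoxic reference compound wells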
The depositor's hits bear a star; · = not tested or not shown.

SMILES	BaF3 tox	KLF5 inh	Ba/F3 V617F tox	APP transl inh	IEC-6 cytotox
N#C/C(=N\Nc1cccc(C(F)(F)F)c1)C(=O)c1ccsc1	32.2*	-62.3	18.1	·	15.6
Cc1nn(-c2ccccc2)c(Cl)c1/C=C1\N=C(c2ccccc2)OC1=O	-0.1	-7.7	-2.3	-15.5	-3.0
CC(C)OCCCN(C)C1CCN(S(=O)(=O)c2ccc(-c3cc(C(F)(F)F)no3)s2)CC1	·	3.3	·	·	0.3
O=C(O)c1cccc(NC(=S)NC(=O)c2ccncc2)c1	2.1	-10.9	3.5	59.7*	2.2
CCc1nnc(N/N=C/c2ccc(-c3ccc([N+](=O)[O-])cc3)o2)n1N	6.3	-16.2	1.4	13.8	9.8
CC(/C=C1\SC(=O)N(CCCC(=O)O)C1=O)=C\c1ccccc1	2.8	58.6	2.9	78.5*	-4.0
Cc1ccc(NC(=O)c2cc(C)n(-c3ccccc3)c2C)cc1	5.9	49.7	0.3	-52.3	-1.6
CC1(C)CCN2CCC(C)(C)c3c(O)ccc1c32	·	-21.6	·	·	4.9
COc1ccnc(N=CNOCc2ccc(F)cc2Cl)c1C#N	1.2	-12.4	-4.2	82.1*	-1.7
CCOc1ccc(CNC(=O)CCCn2nc(C)c3c(C)n(-c4ccc(C)cc4)nc3c2=O)cc1	·	-25.8	·	·	8.6
CCN1/C(=C/C(C)=C/c2sc3ccccc3[n+]2CC)Sc2ccccc21	74.6*	-18.6	100.4*	66.9*	17.7
COc1ccc(Cl)cc1NC(=O)C(OC)c1ccccc1 (stereo not given)	1.6	6.1	1.7	1.1	2.0
O=S(=O)(c1ccc(F)cc1)c1snnc1-c1ccccc1	67.5*	19.6	60.8*	92.7*	3.0
CN1/C(=C\C(=S)NC(=O)c2cccc(Br)c2)C(C)(C)c2ccccc21	63.6*	6.6	58.6*	-10.4	0.9
CSCC(C)N1CCC(N2CCC(C(=O)NCc3ccccn3)CC2)CC1 (stereo not given)	·	-26.7	·	·	3.8
COc1ccc2nc(N=Nc3ccc(O)c4ccccc34)sc2c1	4.1	8.7	0.2	74.0*	5.9
COCc1cc(C)nc(OCC(=O)N/N=C/c2cc(C)n(-c3c(C)cccc3C)c2C)c1C#N	4.6	-46.7	-2.5	57.4*	-5.6
Cc1c(-n2c(-c3ccccc3)nc3ccccc3c2=O)c(=O)n(-c2ccccc2)n1C	3.2	12.1	0.3	-29.8	2.4
Cn1cc(/C=C(\NC(=O)c2ccccc2Cl)C(=O)NCCCn2ccnc2)c2ccccc21	·	-4.1	·	·	-2.4
CN1CCN(Cc2cc(Cl)c3cccnc3c2OC(=O)c2cccs2)CC1	9.7	-9.0	0.8	3.8	8.2
Cc1ccc(NC(=O)CN2CCc3ccccc3C2)cc1S(=O)(=O)N(C)C	4.3	-15.4	0.5	-11.7	-6.8
COc1cccc(CNCc2ccccc2Br)c1OC	·	-22.8	·	·	-4.9
Clc1ccc(-n2ncc3c(NCc4ccco4)ncnc32)cc1	1.3	-94.9	2.4	-127.9	7.7
CCc1c(C(=O)NC(C)C2CCCO2)csc1C (stereo not given)	·	-18.2	·	·	4.5
COc1cccc(NS(=O)(=O)c2ccc3c(c2)CCN3C(C)=O)c1	·	-0.6	·	·	6.4
SMILES	BaF3 tox	KLF5 inh	Ba/F3 V617F tox	APP transl inh	IEC-6 cytotox
COc1cccc(Cn2c(NCc3ccccn3)nc3c2c(=O)n(C)c(=O)n3C)c1	1.1	-12.1	1.1	-19.6	1.6
CCN(CC)c1nc2c(c(=O)[nH]c(=O)n2C)n1CCOc1ccccc1	·	-26.3	·	·	3.0
Cc1ccc(C[n+]2cc(-c3ccc(Cl)cc3)n3c2CCC3)cc1	71.9*	23.5	76.3*	·	4.3
Cc1ccsc1/C=N/NC(=O)c1ccncc1	1.7	6.8	1.4	-3.2	1.1
COc1ccc(C[C@H]2COC(=O)[C@@H]2Cc2ccc(OC3OC(CO)C(O)C(O)C3O)c(OC)c2)cc1OC (stereo not given in full)	41.4*	-10.6	22.8	5.0	2.3
CC1=NN(C(N)=S)C(=O)C1N=Nc1ccc(O)cc1 (stereo not given)	58.4*	-38.2	37.1*	9.4	6.7
C/C(=N/NC(=O)CNC(=O)c1ccccn1)c1ccccc1	5.8	5.4	-2.0	-11.8	-2.9
O=C(Nc1cnn(Cc2ccc(F)cc2)c1)c1noc2c1CCCC2	57.9*	16.2	54.8*	-59.2	18.9
CC(C)c1ccc(/C=N/Nc2cc(N3CCOCC3)nc(N3CCOCC3)n2)cc1	4.2	-17.6	0.0	-4.1	-2.4
CCc1ccc(OC(C)C(=O)Nc2ccc(S(=O)(=O)Nc3nccs3)cc2)cc1 (stereo not given)	·	3.2	·	·	5.2
O=C(O)c1ccccc1C(=O)Nc1ccc(Oc2cccc3ccccc23)cc1	10.5	28.0	8.0	58.7*	11.5
O=S(=O)(Nc1cc(Sc2cccc3cccnc23)c(O)c2ccccc12)c1ccccc1	2.8	12.5	-1.4	74.9*	98.1*
CC(=O)N1C(=O)CC(C)N(C(C)=O)c2ccc([N+](=O)[O-])cc21 (stereo not given)	5.7	-5.3	-1.7	-9.1	-5.6
C=C1C(=O)[C@@]23[C@H](O)C[C@@H]4C(C)(C)CC[C@H](O)[C@]4(C)[C@@H]2C[C@H](O)[C@@H]1[C@H]3O	73.4*	-20.9	62.1*	33.4	-3.6
O=C(CSc1ccc2c(c1)OCCO2)Nc1ncc(Cl)cc1Cl	4.1	-7.2	-2.0	46.1*	-2.0
Cc1nnn(-c2nonc2N)c1C(=O)N/N=C/c1ccccc1O	6.1	-19.8	-0.1	64.3*	6.2
CCc1cc(Br)ccc1NC(=S)NCCc1ccccc1	·	-22.8	·	·	-4.5
CC(C)(C)C(=O)/C(=C\c1ccc([N+](=O)[O-])cc1)n1cncn1	90.5*	44.9	96.7*	92.6*	23.2*
CSc1nc(=S)n(-c2cc(C)ccc2C)c(C)c1C(C)=O	·	-36.3	·	·	-2.5
O=[N+]([O-])c1ccc(N/N=C/c2ccc[nH]2)cc1	33.1*	4.5	60.2*	65.0*	5.7
Cc1cc(SCC(=O)N/N=C/c2ccc(O)cc2O)c(C)cc1Br	3.4	37.7	0.9	49.1*	5.1
Oc1ccc(/C=N/N=C(c2ccccc2)c2ccccc2)c(O)c1O	1.6	-26.9	-4.3	48.7*	-22.2
CCn1c(C)[n+](Cc2ccccc2)c2ccc(C(=O)OC)cc21	36.5*	-11.5	15.6	-9.4	-6.7
CN1/C(=C/C(=O)C2CC2)C(C)(C)c2ccccc21	40.8*	-7.1	-0.8	-15.5	-2.6
O=C(Nc1ccc(OC(=O)c2ccco2)cc1)c1ccco1	3.5	-32.2	-3.0	-11.3	-0.3
SMILES	BaF3 tox	KLF5 inh	Ba/F3 V617F tox	APP transl inh	IEC-6 cytotox
COc1ccc(/C=C2\N=C(SC)N(c3ccccc3OC)C2=O)cc1	7.6	39.8	0.4	26.0	2.8
COc1cc2c(C(=O)N3CCN(c4cccc(Cl)c4)CC3)cn(C)c(=O)c2cc1OC	1.4	-16.6	-1.2	-9.0	4.1
O=C(CCSc1nc2ccccc2s1)N/N=C/c1c(O)ccc2ccccc12	3.7	-10.8	1.4	52.5*	1.5
COc1ccc(C2CC(C)(c3ccc(OC)cc3OC)Nc3ccccc3N2)c(OC)c1 (stereo not given)	72.4*	-33.9	61.9*	-32.6	11.5
O=S(=O)(c1ccc(Cl)cc1)c1snnc1-c1ccccc1	32.5*	8.4	43.8*	95.6*	-3.3
CC(=O)Nc1ccc(NC(=O)/C(Cl)=C/c2ccccc2)cc1	93.1*	-26.2	2.0	-81.7	7.0
O=C(CSc1ccc2nnc(-c3ccccn3)n2n1)N1CCOCC1	4.2	-15.7	-4.4	58.8*	-4.1
O=C1OC(/C(=C\Nc2ccc(F)cc2F)[N+](=O)[O-])c2ccccc21 (stereo not given)	3.2	-20.3	0.8	5.4	-2.2
CCN(C1CCCCC1)S(=O)(=O)c1ccc(S(=O)(=O)NCCc2ccncc2)cc1	-0.9	-11.9	-3.3	-18.1	1.6
O=C(Nc1nc2ccc(F)cc2s1)c1ccccn1	13.5	59.8	6.2	-30.0	71.2*

Compound activity: PubChem, several laboratories
